Experimental data reported in PubChem BioAssay (Tox21).
Inconclusive results are not listed. Some compounds were tested as several samples or in several runs, with calls that do not always agree. Active and inactive are the calls of the source. Unless noted, the call rests on the fitted dose curve; in most records, active means well fitted curve in the direction sought with a large enough effect in the repeat runs; inconclusive means weak or mixed curves; inactive means no such curve, though single readings can be large; an effect the other way counts as inactive or inconclusive.

Experiments:
[1] = qHTS assay to identify aromatase inhibitors - cell viability counter screen (AID 743084);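 further: cells stimulated with testosterone during compound exposure; nearly all actives have a fitted effect of over 55% in size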
[2] = molecular target: Aryl hydrocarbon receptor (Homo sapiens) (UniProt P35869); assay: qHTS assay to identify small molecule that activate the aryl hydrocarbon receptor (AhR) signaling pathway (AID 743085); further: nearly all actives have a fitted effect of over 15% in size; further: potency means the concentration at half of the fitted maximal effect;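 on activation: HG2L7.5c1 human HepG2 liver cells with stably integrated DRE-driven firefly reporter; series mostly up to about 70 µM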
Aryl hydrocarbon receptor (Homo sapiens), sequence (P35869 whole entry, looked up): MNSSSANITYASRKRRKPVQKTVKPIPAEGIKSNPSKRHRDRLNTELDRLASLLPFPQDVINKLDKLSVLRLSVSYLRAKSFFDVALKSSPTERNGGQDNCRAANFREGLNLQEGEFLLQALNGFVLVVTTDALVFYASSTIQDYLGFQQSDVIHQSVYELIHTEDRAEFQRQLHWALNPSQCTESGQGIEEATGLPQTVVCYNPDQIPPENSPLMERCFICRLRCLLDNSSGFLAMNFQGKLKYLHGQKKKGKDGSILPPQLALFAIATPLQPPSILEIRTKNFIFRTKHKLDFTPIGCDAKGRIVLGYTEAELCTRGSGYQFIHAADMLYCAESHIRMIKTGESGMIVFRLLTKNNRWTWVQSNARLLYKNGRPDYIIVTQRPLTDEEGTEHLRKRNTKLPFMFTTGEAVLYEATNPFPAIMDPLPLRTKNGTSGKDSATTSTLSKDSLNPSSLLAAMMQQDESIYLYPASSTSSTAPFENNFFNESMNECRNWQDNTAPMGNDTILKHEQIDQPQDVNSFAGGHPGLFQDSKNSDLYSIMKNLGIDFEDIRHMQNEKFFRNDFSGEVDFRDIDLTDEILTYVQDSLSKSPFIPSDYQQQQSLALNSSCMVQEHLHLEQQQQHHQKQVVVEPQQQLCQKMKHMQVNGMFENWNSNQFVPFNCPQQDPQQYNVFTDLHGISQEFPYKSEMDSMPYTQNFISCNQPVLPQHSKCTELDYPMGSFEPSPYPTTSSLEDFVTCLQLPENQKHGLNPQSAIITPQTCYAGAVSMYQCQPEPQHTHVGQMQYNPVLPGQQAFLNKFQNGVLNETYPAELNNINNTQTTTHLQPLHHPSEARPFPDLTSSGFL
In short: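 Cell line HG2L7.5c1 (human hepatoma, 20× DRE-luc). Plated, 5 h 37C, compound/DMSO added, 24 h 37C. CellTiter-Fluor 30 min 37C → fluorescence; then ONE-Glo 30 min RT → luminescence.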

[3] = molecular target: Peroxisome proliferator-activated receptor gamma (Homo sapiens) (UniProt P37231); assay: qHTS assay to identify small molecule agonists of the peroxisome proliferator-activated receptor gamma (PPARg) signaling pathway (AID 743094; active means well fitted activation curve with a large enough effect in the signal ratio in the repeat runs, not every such curve was filed as active; the % refers to the signal ratio)
Peroxisome proliferator-activated receptor gamma (Homo sapiens), sequence (P37231 whole entry, looked up): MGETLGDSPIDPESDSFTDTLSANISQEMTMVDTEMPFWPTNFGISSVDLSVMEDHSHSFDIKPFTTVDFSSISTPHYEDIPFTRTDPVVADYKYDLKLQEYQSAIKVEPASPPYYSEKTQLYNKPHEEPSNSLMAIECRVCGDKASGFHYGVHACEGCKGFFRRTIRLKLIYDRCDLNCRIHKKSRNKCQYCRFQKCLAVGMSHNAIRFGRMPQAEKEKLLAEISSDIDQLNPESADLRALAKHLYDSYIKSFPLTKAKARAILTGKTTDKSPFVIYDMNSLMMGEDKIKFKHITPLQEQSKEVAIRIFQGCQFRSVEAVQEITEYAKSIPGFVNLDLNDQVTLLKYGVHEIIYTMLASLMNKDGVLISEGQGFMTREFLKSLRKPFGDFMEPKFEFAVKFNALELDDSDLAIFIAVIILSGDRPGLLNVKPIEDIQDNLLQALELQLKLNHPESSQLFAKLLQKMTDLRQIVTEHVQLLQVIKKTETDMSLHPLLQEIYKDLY
In short: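 Beta-lactamase FRET fluorescence was the read-out after a 1 h room-temperature substrate step, following 17 h compound treatment at 37C of HEK293H cells expressing a UAS-driven bla reporter responsive to PPARg.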

[4] = molecular target: Peroxisome proliferator-activated receptor gamma (Homo sapiens) (UniProt P37231); assay: qHTS assay to identify small molecule antagonists of the peroxisome proliferator-activated receptor gamma (PPARg) signaling pathway (AID 743191; calls by dose curve; further: series mostly up to about 63 µM; nearly all actives have a fitted effect of over 30% in size)
In short: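 Beta-lactamase reporter under UAS control in HEK293H PPARg-bla cells; compound treatment 17 h at 37C. Read-out: fluorescence intensity after 1 h room-temperature incubation with LiveBLAzer B/G FRET substrate.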

[5] = qHTS assay to identify small molecule antagonists of the peroxisome proliferator-activated receptor gamma (PPARg) signaling pathway - cell viability counter screen (AID 743194); conditions: Potency: co-treated with 50 nM rosiglitazone; further: nearly all actives have a fitted effect of over 55% in size
In short: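 Viability was measured as CellTiter-Glo luminescence in GeneBLAzer PPARg UAS-bla HEK293H cells. These cells had been exposed 17 h at 37 C to compounds together with rosiglitazone at 50 nM final, with the beta-lactamase readout taken in the same wells.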

[6] = qHTS assay for small molecule agonists of the antioxidant response element (ARE) signaling pathway (AID 743202; active means well fitted activation curve with a large enough effect in the signal ratio in the repeat runs, not every such curve was filed as active; the % refers to the signal ratio)
In short: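 Quantitative high-throughput format in HepG2 cells bearing an integrated ARE-beta-lactamase reporter. Compound exposure lasted 16 h at 37 C, and fluorescence was read 2 h after adding LiveBLAzer B/G substrate at room temperature.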

[7] = qHTS assay for small molecule agonists of the antioxidant response element (ARE) signaling pathway - cell viability counter screen (AID 743203; calls by dose curve; further: nearly all actives have a fitted effect of over 55% in size; further: potency means the concentration at half of the fitted maximal effect)
In short: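 HepG2 cells carrying ARE-driven beta-lactamase; 2,000 cells/well; 5 hrs plating; compound pinned from DMSO; 16 hrs 37C/5% CO2; CellTiter-Glo added; 30 min RT; luminescence.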

[8] = qHTS assay for small molecule activators of the heat shock response signaling pathway - cell viability counter screen (AID 743209); further: nearly all actives have a fitted effect of over 50% in size; further: potency means the concentration at half of the fitted maximal effect
In short: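 Luminescence from CellTiter-Glo, added after the beta-lactamase FRET read, gave the viability signal. Cells were HSE-bla HeLa treated with DMSO-dissolved compounds for 5 h at 37 C following overnight plating.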

[9] = qHTS assay for small molecule activators of the heat shock response signaling pathway (AID 743210; active means well fitted activation curve with a large enough effect in the signal ratio in the repeat runs, with a control signal flat, not every such curve was filed as active; the % refers to the signal ratio;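 further: HeLa cells with beta-lactamase reporter driven by heat shock elements; series mostly up to about 63 µM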)
In short: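 HeLa HSE-bla cells, overnight plating; cpd in DMSO 5 h, 37 C; LiveBLAzer B/G FRET substrate 2.5 h RT; fluorescence intensity read.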

[10] = qHTS assay to identify small molecule agonists of the peroxisome proliferator-activated receptor delta (PPARd) signaling pathway - cell viability counter screen (AID 743211); further: nearly all actives have a fitted effect of over 55% in size
In short: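 HEK293H PPARd-bla, 3000 cells/well; 5 h preincubation 37C/5% CO2; cpd in DMSO, 17 h 37C; B/G FRET substrate 2 h RT; CellTiter-Glo 30 min RT, luminescence.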

[11] = molecular target: Peroxisome proliferator-activated receptor delta (Homo sapiens) (UniProt Q03181); assay: qHTS assay to identify small molecule agonists of the peroxisome proliferator-activated receptor delta (PPARd) signaling pathway (AID 743212; calls by dose curve)
Peroxisome proliferator-activated receptor delta (Homo sapiens), sequence (Q03181 whole entry, looked up): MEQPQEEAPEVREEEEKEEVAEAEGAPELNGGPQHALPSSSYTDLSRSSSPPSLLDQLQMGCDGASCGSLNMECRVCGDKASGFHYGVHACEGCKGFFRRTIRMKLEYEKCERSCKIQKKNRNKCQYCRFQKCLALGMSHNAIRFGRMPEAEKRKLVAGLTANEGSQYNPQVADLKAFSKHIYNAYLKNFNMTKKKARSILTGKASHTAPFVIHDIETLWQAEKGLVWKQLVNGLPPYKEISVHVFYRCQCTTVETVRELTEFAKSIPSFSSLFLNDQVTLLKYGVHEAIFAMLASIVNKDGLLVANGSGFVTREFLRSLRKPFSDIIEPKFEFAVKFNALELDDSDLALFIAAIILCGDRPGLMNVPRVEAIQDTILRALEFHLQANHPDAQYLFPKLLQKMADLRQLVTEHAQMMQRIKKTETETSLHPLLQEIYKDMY
In short: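 HEK293H PPARd-bla cells; 5 h preincubation 37 C/5% CO2; compound (DMSO) 37 C; LiveBLAzer B/G FRET substrate 2 h RT; fluorescence intensity.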

[12] = qHTS assay to identify small molecule antagonists of the peroxisome proliferator-activated receptor delta (PPARd) signaling pathway - cell viability counter screen (AID 743213); further: nearly all actives have a fitted effect of over 50% in size
In short: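 Viability counter-screen, qHTS format: PPARd-bla HEK293H, L165041 300 nM final, 17 h compound exposure at 37 C, CellTiter-Glo luminescence after 30 min RT.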

[13] = molecular target: Peroxisome proliferator-activated receptor delta (Homo sapiens) (UniProt Q03181); assay: qHTS assay to identify small molecule antagonists of the peroxisome proliferator-activated receptor delta (PPARd) signaling pathway (AID 743215; active means well fitted inhibition curve with a large enough effect in the signal ratio in the repeat runs, not every such curve was filed as active; the % refers to the signal ratio;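 further: cells stimulated with agonist L165041 at 300 nM final during compound exposure; series mostly up to about 62 µM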)
In short: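 Read-out is beta-lactamase FRET fluorescence, measured 2 h after substrate addition at room temperature. Beforehand, UAS-bla HEK293H cells carrying the PPARd reporter were exposed to compounds with L165041 at 300 nM final for 17 h at 37 C.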

[14] = molecular target: Bile acid receptor (Homo sapiens) (UniProt Q96RI1); assay: qHTS assay to identify small molecule antagonists of the farnesoid-X-receptor (FXR) signaling pathway (AID 743217; active means well fitted inhibition curve with a large enough effect in the signal ratio in the repeat runs, not every such curve was filed as active; the % refers to the signal ratio)
Bile acid receptor (Homo sapiens), sequence (Q96RI1 whole entry, looked up): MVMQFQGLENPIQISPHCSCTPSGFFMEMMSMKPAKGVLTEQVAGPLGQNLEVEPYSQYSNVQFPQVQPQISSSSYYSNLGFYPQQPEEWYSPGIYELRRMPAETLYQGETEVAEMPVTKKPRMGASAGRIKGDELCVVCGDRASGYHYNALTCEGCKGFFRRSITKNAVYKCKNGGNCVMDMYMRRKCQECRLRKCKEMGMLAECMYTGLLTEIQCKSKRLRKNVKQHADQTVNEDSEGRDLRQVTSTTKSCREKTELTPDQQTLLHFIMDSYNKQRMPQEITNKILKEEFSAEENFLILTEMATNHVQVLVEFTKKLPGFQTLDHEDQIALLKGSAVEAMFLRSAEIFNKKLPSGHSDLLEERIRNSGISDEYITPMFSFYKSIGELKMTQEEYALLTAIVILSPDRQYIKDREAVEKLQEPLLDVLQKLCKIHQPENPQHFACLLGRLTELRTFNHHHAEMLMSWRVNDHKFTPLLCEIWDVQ
In short: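 HEK 293T FXR-UAS-bla, 5000 cells/well; compound + CDCA 50 uM final; 16 h, 37 °C; B/G FRET substrate 2 h RT; fluorescence.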

[15] = qHTS assay to identify small molecule agonists of the farnesoid-X-receptor (FXR) signaling pathway - cell viability counter screen (AID 743218); further: nearly all actives have a fitted effect of over 45% in size; further: potency means the concentration at half of the fitted maximal effect
In short: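 HEK 293T FXR-bla cells; 5 h pre-incubation, 16 h compound exposure at 37 C; LiveBLAzer substrate 2 h RT, then CellTiter-Glo 30 min RT, luminescence.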

[16] = molecular target: Bile acid receptor (Homo sapiens) (UniProt Q96RI1); assay: qHTS assay to identify small molecule agonists of the farnesoid-X-receptor (FXR) signaling pathway (AID 743220; active means well fitted activation curve with a large enough effect in the signal ratio in the repeat runs, not every such curve was filed as active; the % refers to the signal ratio)
In short: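 Beta-lactamase reporter under UAS control in GeneBLAzer FXR HEK 293T cells (5000/well) measured with LiveBLAzer FRET substrate after 2 h at room temperature. Compound exposure lasted 16 h at 37C.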

[17] = qHTS assay to identify small molecule antagonists of the farnesoid-X-receptor (FXR) signaling pathway - cell viability counter screen (AID 743221; active means well fitted cell-killing curve with a large enough effect in the repeat runs, not every such curve was filed as active; further: nearly all actives have a fitted effect of over 50% in size)
In short: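 Luminescence from CellTiter-Glo measures cytotoxicity in GeneBLAzer FXR-UAS-bla HEK 293T cells. Cells were exposed to compounds with 50 uM chenodeoxycholic acid (final) for 16 h at 37 C, in wells also used for the reporter readout.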

[18] = molecular target: Vitamin D3 receptor (Homo sapiens) (UniProt P11473); assay: qHTS assay to identify small molecule antagonists of the vitamin D receptor (VDR) signaling pathway (AID 743223; active means well fitted inhibition curve with a large enough effect in the signal ratio in the repeat runs, not every such curve was filed as active; the % refers to the signal ratio)
Vitamin D3 receptor (Homo sapiens), sequence (P11473 whole entry, looked up): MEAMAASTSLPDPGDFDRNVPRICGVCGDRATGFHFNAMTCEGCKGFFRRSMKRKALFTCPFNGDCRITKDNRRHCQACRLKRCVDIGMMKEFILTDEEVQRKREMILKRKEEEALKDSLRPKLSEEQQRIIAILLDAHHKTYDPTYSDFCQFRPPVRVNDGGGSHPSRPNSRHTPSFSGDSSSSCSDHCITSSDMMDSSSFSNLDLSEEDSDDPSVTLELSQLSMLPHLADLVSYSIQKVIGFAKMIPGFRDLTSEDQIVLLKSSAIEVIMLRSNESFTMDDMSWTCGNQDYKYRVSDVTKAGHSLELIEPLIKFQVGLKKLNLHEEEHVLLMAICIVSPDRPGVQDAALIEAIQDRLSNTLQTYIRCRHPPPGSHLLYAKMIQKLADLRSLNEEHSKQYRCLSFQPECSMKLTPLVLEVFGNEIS
In short: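 Antagonist mode uses 1alpha,25-dihydroxyvitamin D3 at 3 nM final as stimulus. VDR-bla cells receive compounds in DMSO, incubate 16 h at 37C, then a beta-lactamase FRET substrate for 2 h at room temperature before fluorescence measurement.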

[19] = qHTS assay to identify small molecule that activate the aryl hydrocarbon receptor (AhR) signaling pathway - cell viability counter screen (AID 743086);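 further: HepG2 liver cells carrying the AhR DRE luciferase reporter; series mostly up to about 70 µM; nearly all actives have a fitted effect of over 45% in size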
In short: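 Cytotoxicity counter screen: CellTiter-Fluor signal (30 min, 37 C) in 4000 HepG2 cells/well carrying the DRE-luciferase reporter, following 24 h compound exposure at 37 C.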

[20] = molecular target: Vitamin D3 receptor (Homo sapiens) (UniProt P11473); assay: qHTS assay to identify small molecule agonists of the vitamin D receptor (VDR) signaling pathway (AID 743222; calls by dose curve)
In short: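 VDR-bla cells, 2,000/well; 4 h preincubation 37C; cpd (DMSO) 16 h; LiveBLAzer B/G substrate 2 h RT; fluorescence intensity read.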
On the % scale 0 is the no-effect control and ±100 the full control effect.

COC(=O)c1ccccc1CS(=O)(=O)NC(=O)Nc1nc(OC)cc(OC)n1
inactive: Potency [1] | Potency [2] | outcome [3] | Potency [4] | Potency [5] | Potency [6] | Potency [7] | Potency [8] | Potency [9] | Potency [10] | outcome [11] | Potency [12] | Potency [13] | outcome [14] | Potency [15] | outcome [16] | Potency [17] | outcome [18]

O=P(O)(O)c1ccccc1
inactive: Potency [1] | Potency [2] | Potency [19] | Potency [5] | Potency [6] | Potency [7] | Potency [8] | Potency [9] | Potency [10] | outcome [11] | Potency [12] | Potency [15] | Potency [17] | outcome [20] | outcome [18]

CCN[C@H](C)Cc1cccc(C(F)(F)F)c1
inactive: Potency [1] | Potency [2] | outcome [3] | Potency [4] | Potency [5] | Potency [7] | Potency [8] | Potency [9] | outcome [11] | Potency [12] | Potency [13] | outcome [14] | Potency [15] | Potency [17]

CCC1(CC)C(=O)C=CNC1=O
inactive: Potency [1] | Potency [19] | outcome [3] | Potency [4] | Potency [5] | Potency [6] | Potency [7] | Potency [8] | Potency [9] | Potency [10] | outcome [11] | Potency [12] | Potency [13] | Potency [15] | Potency [17]

Cl/C=C/CCl
inactive: Potency [1] | Potency [19] | outcome [3] | Potency [4] | Potency [5] | Potency [6] | Potency [7] | Potency [8] | Potency [9] | Potency [10] | outcome [11] | Potency [12] | Potency [13] | Potency [15] | Potency [17] | outcome [18]

CC[C@H](O)C(C[C@H](C)N(C)C)(c1ccccc1)c1ccccc1
inactive: Potency [1] | Potency [2] | outcome [3] | Potency [5] | Potency [7] | Potency [8] | Potency [9] | outcome [11] | Potency [12] | Potency [13] | outcome [14] | Potency [15] | outcome [16] | outcome [20] | outcome [18]

CCOC(=O)c1ncn2c1CN(C)C(=O)c1c(I)cccc1-2
inactive: Potency [1] | Potency [19] | outcome [3] | Potency [4] | Potency [5] | Potency [6] | Potency [7] | Potency [8] | Potency [9] | Potency [10] | outcome [11] | Potency [12] | Potency [13] | outcome [14] | Potency [15] | outcome [16] | Potency [17] | outcome [20]

N#CN=C1SCCN1Cc1ccc(Cl)nc1
inactive: Potency [1] | Potency [2] | outcome [3] | Potency [4] | Potency [6] | Potency [7] | Potency [8] | Potency [9] | Potency [10] | outcome [11] | Potency [13] | Potency [15] | Potency [17]

CCOC(=O)C(SP(=S)(OC)OC)c1ccccc1 (stereo not given)
inactive: Potency [1] | Potency [19] | outcome [3] | Potency [4] | Potency [5] | Potency [6] | Potency [7] | Potency [8] | Potency [9] | Potency [10] | Potency [12] | outcome [14] | outcome [16] | Potency [17] | outcome [20] | outcome [18]

Brc1c(Br)c(Br)c(Br)c(Br)c1Br
inactive: activity change, negative = cytotoxicity [1] -1.05% [at 8.47 µM] | activation [2] -0.623% [at 8.47 µM] | activity change, negative = cytotoxicity [5] -21% [at 5.95 µM, co-treated with 50 nM rosiglitazone] | activation [6] -11.1% [at 8.36 µM] | viability change, negative = cytotoxic [7] -9.94% [at 8.36 µM] | activity change, negative = cytotoxicity [8] -1.06% [at 5.95 µM] | activation [9] -1.19% [at 5.95 µM] | activity change, negative = cytotoxicity [10] 3.57% [at 5.95 µM] | activation [11] 3.14% [at 5.95 µM] | ratio activity, negative = inhibition [13] -21.8% [at 6.26 µM] | viability change, negative = cytotoxic [15] 26.7% [at 5.95 µM] | activity change, negative = cytotoxicity [17] -6% [at 5.95 µM]

CCOC(=O)Nc1cccc(OC(=O)Nc2ccccc2)c1
active: Potency [2] 54.5 µM
inactive: Potency [1] | outcome [3] | Potency [5] | Potency [6] | Potency [7] | Potency [8] | Potency [9] | Potency [10] | outcome [11] | Potency [13] | Potency [15] | Potency [17] | outcome [18]

C[C@]12C=CC(=O)C=C1CC[C@@H]1[C@@H]2CC[C@@]2(C)[C@H]1CC[C@]2(C)O
inactive: Potency [1] | Potency [2] | outcome [3] | Potency [5] | Potency [7] | Potency [8] | Potency [9] | Potency [10] | Potency [15] | Potency [17] | outcome [18]

C=C1CC[C@@]2(O)[C@H]3Cc4ccc(O)c5c4[C@@]2(CCN3CC2CC2)[C@H]1O5
inactive: Potency [1] | Potency [2] | outcome [3] | Potency [5] | Potency [6] | Potency [7] | Potency [8] | Potency [9] | Potency [10] | outcome [11] | Potency [12] | Potency [13] | Potency [15] | Potency [17] | outcome [18]

O=c1[nH]c2ccccc2o1
inactive: Potency [1] | Potency [2] | outcome [3] | Potency [5] | Potency [6] | Potency [7] | Potency [8] | Potency [9] | outcome [11] | Potency [12] | Potency [13] | Potency [15] | Potency [17] | outcome [20]

CS(=O)(=O)c1ccc(C(=O)C2C(=O)CCCC2=O)c(Cl)c1COCC(F)(F)F
inactive: Potency [1] | Potency [2] | Potency [4] | Potency [5] | Potency [6] | Potency [7] | Potency [8] | outcome [11] | Potency [12] | Potency [13] | Potency [15] | Potency [17] | outcome [20] | outcome [18]

CCCOC(=O)Cc1ccc(OCC(=O)N(CC)CC)c(OC)c1
inactive: Potency [1] | Potency [19] | outcome [3] | Potency [4] | Potency [5] | Potency [6] | Potency [7] | Potency [8] | Potency [9] | Potency [10] | outcome [14] | Potency [15] | outcome [16] | Potency [17]

Cc1ccc(-c2nc3ccc(C)cn3c2CC(=O)N(C)C)cc1
inactive: Potency [1] | Potency [19] | outcome [3] | Potency [4] | Potency [5] | Potency [6] | Potency [7] | Potency [8] | Potency [9] | Potency [10] | Potency [17] | outcome [18]

ClC1=C(Cl)C2(Cl)C(CBr)CC1(Cl)C2(Cl)Cl (stereo not given)
54.9 µM (active) and inactive: Potency [8] | Potency [15]
54.5 µM (active) and inactive: Potency [7]
inactive: Potency [1] | Potency [2] | outcome [3] | Potency [6] | Potency [9] | Potency [10] | outcome [11] | Potency [12] | Potency [13] | Potency [17] | outcome [18]
